Results filed as inconclusive are left out. Active and inactive are the calls of the source. Rule for the calls, unless noted: active = hit-call score of the fitted dose curve at least 0.9, where 1 is the maximum; inconclusive = response in the unintended direction; inactive = score below 0.9.
How the values were obtained:
[1] = Tanguay_ZF_120hpf_EYE_legacy: (Legacy) Oregon State University Tanguay Lab 120 Hour Post-fertilization zebrafish Assay for Eye Malformation (AID 2283636);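 note: binary presence or absence of eye malformation scored by brightfield in 120 hpf larvae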
How it was run: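 Dechorionated wild-type Tropical 5D zebrafish embryos were exposed statically from 6 hpf, one per well, to 120 hpf at 28C in sealed, foil-covered plates with 0.64% DMSO. Eye malformation was scored present/absent by brightfield microscopy against DMSO controls.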

[2] = Tanguay_ZF_120hpf_SNOU_legacy: (Legacy) Oregon State University Tanguay Lab 120 Hour Post-fertilization zebrafish Assay for Snout Malformation (AID 2283637)
How it was run: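 Tropical 5D wild-type zebrafish embryos, dechorionated with pronase at 4 hpf, were exposed singly from 6 hpf to 120 hpf statically at 28C in 0.64% DMSO. Snout malformation was scored present/absent by brightfield microscopy, fitted against DMSO.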

[3] = Tanguay_ZF_120hpf_JAW_legacy: (Legacy) Oregon State University Tanguay Lab 120 Hour Post-fertilization zebrafish Assay for Jaw Malformation (AID 2283638);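 for AC50: active means more embryos with jaw malformation than DMSO controls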
How it was run: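 Wild-type 5D embryos, chorion removed at 4 hpf, dosed singly from 6 hpf; 28C static, sealed, foil-covered, to 120 hpf. Endpoint: jaw defect yes/no (brightfield); mortality excludes scoring.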

[4] = Tanguay_ZF_120hpf_OTIC_legacy: (Legacy) Oregon State University Tanguay Lab 120 Hour Post-fertilization zebrafish Assay for Otic Vesicle Malformation (AID 2283639)
How it was run: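 Otic vesicle malformation is read as a yes/no morphology call at 120 hpf. Exposure is static at 28C with 0.64% (vol/vol) DMSO; embryos that die are excluded from non-mortality endpoints.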

[5] = Tanguay_ZF_120hpf_BRAI_legacy: (Legacy) Oregon State University Tanguay Lab 120 Hour Post-fertilization zebrafish Assay for Brain Malformation (AID 2283641)
How it was run: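 Static exposure of staged wild-type embryos until 120 hpf, kept at 28C with light excluded and final DMSO of 0.64% (vol/vol). Presence or absence of brain malformation was noted under brightfield; mortality precluded scoring.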

[6] = Tanguay_ZF_120hpf_SOMI_legacy: (Legacy) Oregon State University Tanguay Lab 120 Hour Post-fertilization zebrafish Assay for Somite Malformation (AID 2283647)
How it was run: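 Somitogenesis defects are recorded as binary calls in whole larvae at 120 hpf after continuous static chemical exposure starting at 6 hpf in dechorionated 5D embryos. DMSO serves as negative control and baseline.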

[7] = Tanguay_ZF_120hpf_PFIN_legacy: (Legacy) Oregon State University Tanguay Lab 120 Hour Post-fertilization zebrafish Assay for Pectoral Fin Malformation (AID 2283648);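 note: each larva judged yes or no for fin defect by brightfield with dead larvae skipped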
How it was run: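 Tropical 5D wild-type embryos, dechorionated with pronase at 4 hpf, were placed singly in wells at 6 hpf and statically exposed until 120 hpf at 28C, sealed and dark, with 0.64% (vol/vol) final DMSO; pectoral fin malformation scored present/absent.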

[8] = Tanguay_ZF_120hpf_CFIN_legacy: (Legacy) Oregon State University Tanguay Lab 120 Hour Post-fertilization zebrafish Assay for Caudal Fin Malformation (AID 2283649)
How it was run: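 Single dechorionated 5D wild-type embryos are dosed at 6 hpf (final DMSO 0.64%) and held statically at 28C. Caudal fin malformation is recorded as present or absent at 120 hpf under brightfield, excluding dead embryos.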

[9] = Tanguay_ZF_120hpf_PIG_legacy: (Legacy) Oregon State University Tanguay Lab 120 Hour Post-fertilization zebrafish Assay for Pigmentation Malformation (AID 2283650)
How it was run: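 Tropical 5D wild-type zebrafish embryos, dechorionated with pronase at 4 hpf, were exposed singly from 6 hpf to 120 hpf statically at 28C in sealed, dark plates with 0.64% DMSO; pigmentation scored present/absent by brightfield microscopy, fitted against DMSO.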

[10] = Tanguay_ZF_120hpf_CIRC_legacy: (Legacy) Oregon State University Tanguay Lab 120 Hour Post-fertilization zebrafish Assay for Circulatory Malformation (AID 2283651)
How it was run: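 Using wild-type Tropical 5D zebrafish, we exposed dechorionated embryos from 6 to 120 hpf in embryo medium with 0.64% DMSO. Circulatory defects were scored as present or absent; 5uM trimethyltin chloride served as positive control.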

[11] = read-out: solute carrier (SLC22A6), SLC22A6 (gene 9356); test: LTEA_HepaRG_SLC22A6: Life Technologies and Expression Analysis (LTEA) Assay for solute carrier (SLC22A6) using HepaRG (AID 2283653; active = hit-call score of the fitted dose curve at least 0.9, where 1 is the maximum; inactive = score below 0.9); details: mRNA level, 48 h; actives raise or lower the signal
How it was run: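 Gene-expression endpoint in HepaRG hepatic cells: duplicate 8-point concentration-response, highest 100 uM, 48 h treatment in serum-free medium with 0.5% DMSO. SLC22A6 expression measured by qRT-PCR, normalised to ACTB/GAPDH/POLR2A.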

[12] = Tanguay_ZF_120hpf_SWIM_legacy: (Legacy) Oregon State University Tanguay Lab 120 Hour Post-fertilization zebrafish Assay for Swim Bladder Malformation (AID 2283654);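 note: swim bladder malformation in each larva scored yes or no under brightfield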
How it was run: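 Dechorionated Tropical 5D wild-type embryos, placed singly from 6 hpf, were statically exposed at 28C to 120 hpf with 0.64% DMSO final; swim bladder malformation was scored present/absent by brightfield microscopy, gain of signal relative to DMSO controls.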

[13] = Tanguay_ZF_120hpf_TRUN_legacy: (Legacy) Oregon State University Tanguay Lab 120 Hour Post-fertilization zebrafish Assay for Truncated Body (AID 2283655)
How it was run: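 Single dechorionated zebrafish embryos received test chemical from 6 hpf in 0.64% DMSO, kept at 28C. At 120 hpf, brightfield inspection noted any truncated body.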

[14] = Tanguay_ZF_120hpf_NC_legacy: (Legacy) Oregon State University Tanguay Lab 120 Hour Post-fertilization zebrafish Assay for Notochord and Tail Malformation (AID 2283656)
How it was run: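 Dechorionated 5D zebrafish, 1/well from 6 hpf; static exposure to 120 hpf, 28C, sealed, dark; final DMSO 0.64% v/v. NC scored binary (present/absent); dead embryos not scored. Fit vs DMSO baseline, gain direction.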

[15] = read-out: solute carrier (SLC10A1), SLC10A1 (gene 6554); test: LTEA_HepaRG_SLC10A1: Life Technologies and Expression Analysis (LTEA) Assay for solute carrier (SLC10A1) using HepaRG (AID 2283657; active = hit-call score of the fitted dose curve at least 0.9, where 1 is the maximum; inactive = score below 0.9); details: mRNA level, 48 h; actives raise or lower the signal
How it was run: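 Differentiated HepaRG cells were plated 48 h, then exposed in serum-free induction medium for 48 h to 8 concentrations (top 100 uM, half-log steps, 0.5% DMSO). SLC10A1 mRNA was quantified by qRT-PCR normalized to ACTB, GAPDH, POLR2A; bidirectional fit versus DMSO.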

[16] = read-out: matrix metalloproteinase-1 (MMP1), MMP1 (gene 4312); test: LTEA_HepaRG_MMP1: Life Technologies and Expression Analysis (LTEA) Assay for matrix metalloproteinase-1 (MMP1) using HepaRG (AID 2283658; active = hit-call score of the fitted dose curve at least 0.9, where 1 is the maximum; inactive = score below 0.9); details: mRNA level, 48 h; actives raise or lower the signal
How it was run: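 In this screen, human liver HepaRG cultures receive each chemical in duplicate for 48 h (top 100 uM, 0.5% DMSO). MMP1 expression is then quantified by TaqMan qRT-PCR with ACTB/GAPDH/POLR2A normalization.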

[17] = tested on: Thyroperoxidase (TPO), gene 54314; test: CCTE_Simmons_AUR_rTPO: CCTE's Amplex UltraRed Assay for Thyroperoxidase (TPO) Inhibition, Simmons Lab (AID 2283662);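 note: potency for loss of signal meaning inhibition of peroxidase activity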
How it was run: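 Rat thyroid microsomal TPO + 25 uM AUR in 200 mM K phosphate; cpd 5 nM–87.5 uM [final], 8 conc, 0.5% DMSO; 300 uM H2O2 starts rxn; 37C dark 30 min; endpoint FI 544/590 nm; n=3.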

[18] = CCTE_Simmons_CellTiterGLO_HEK293T: Viability Assessment in CCTE's Assays for Thyroperoxidase (TPO) Inhibition, Simmons Lab (AID 2283665);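 for AC50: cells exposed to compound for 24 h before readout; actives reduce ATP signal below DMSO vehicle meaning cytotoxicity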
How it was run: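 Cytotoxicity counter-screen: human HEK293T cells in low-serum (1% FBS) medium receive test chemical, 5 nM to 87.5 uM final, for 24 h; ATP is quantified by luciferase luminescence.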

[19] = Tanguay_ZF_120hpf_PE_legacy: (Legacy) Oregon State University Tanguay Lab 120 Hour Post-fertilization zebrafish Assay for Pericardial Edema (AID 2283640);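 for AC50: potency for increased incidence of pericardial edema versus DMSO baseline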
How it was run: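 Zebrafish larvae are exposed from early development to 120 hpf at 28C, with 0.64% DMSO final. Each surviving larva receives a yes/no pericardial edema call by brightfield imaging, analysed relative to the DMSO baseline.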

[20] = read-out: kallikrein-3 (KLK3), KLK3 (gene 354); test: LTEA_HepaRG_KLK3: Life Technologies and Expression Analysis (LTEA) Assay for kallikrein-3 (KLK3) using HepaRG (AID 2283652; active = hit-call score of the fitted dose curve at least 0.9, where 1 is the maximum; inactive = score below 0.9); details: mRNA level, 48 h; actives raise or lower the signal
How it was run: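 Differentiated human HepaRG cells in serum-free induction medium exposed 48 h in duplicate, eight-point half-log series from 100 uM in 0.5% DMSO. KLK3 mRNA by qRT-PCR, normalised to ACTB, GAPDH, POLR2A; bidirectional fit versus DMSO.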

## C[C@]12CC[C@@H]3c4ccc(O)cc4CC[C@H]3[C@@H]1CC[C@H]2O
[1]
  outcome: inactive
[2]
  outcome: inactive
[3]
  outcome: inactive
[4]
  outcome: inactive
[5]
  outcome: inactive
[6]
  outcome: inactive
[7]
  outcome: inactive
[8]
  outcome: inactive
[9]
  outcome: inactive
[10]
  outcome: inactive
[11]
  outcome: inactive
[12]
  outcome: inactive
[13]
  outcome: inactive
[14]
  outcome: inactive
[15]
  AC50: 72.6 µM (active)
[16]
  outcome: inactive
[17]
  AC50: 4.06 µM (active)
[18]
  outcome: inactive

## Cc1cn([C@H]2C[C@H](N=[N+]=[N-])[C@@H](CO)O2)c(=O)[nH]c1=O
[1]
  outcome: inactive
[2]
  outcome: inactive
[3]
  outcome: inactive
[4]
  outcome: inactive
[19]
  outcome: inactive
[6]
  outcome: inactive
[8]
  outcome: inactive
[9]
  outcome: inactive
[10]
  outcome: inactive
[12]
  outcome: inactive
[13]
  outcome: inactive
[14]
  outcome: inactive

## CN1C(=O)N(c2ccccc2Br)Cc2cnc(Nc3ccc4c(c3)OCC(CO)O4)nc21 (centres undefined)
[1]
  AC50: 3.44 µM (active)
[2]
  AC50: 2.27 µM (active)
[3]
  AC50: 0.972 µM (active)
[4]
  outcome: inactive
[19]
  AC50: 2.66 µM (active)
[5]
  outcome: inactive
[6]
  outcome: inactive
[8]
  outcome: inactive
[9]
  AC50: 49.7 µM (active)
[10]
  outcome: inactive
[12]
  outcome: inactive
[13]
  outcome: inactive

## O=C1c2ccccc2C(=O)N1CCc1noc(-c2ccc(CN3CCCCCC3)s2)n1
[1]
  outcome: inactive
[2]
  outcome: inactive
[3]
  outcome: inactive
[4]
  outcome: inactive
[19]
  outcome: inactive
[5]
  outcome: inactive
[6]
  outcome: inactive
[8]
  outcome: inactive
[9]
  outcome: inactive
[10]
  outcome: inactive
[20]
  outcome: inactive
[11]
  outcome: inactive
[12]
  outcome: inactive
[13]
  outcome: inactive
[14]
  outcome: inactive
[15]
  AC50: 11.1 µM (active)
[16]
  outcome: inactive

## O=c1c(-c2ccc(O)cc2)coc2cc(O)cc(O)c12
[1]
  outcome: inactive
[2]
  outcome: inactive
[3]
  outcome: inactive
[4]
  outcome: inactive
[5]
  outcome: inactive
[6]
  outcome: inactive
[8]
  outcome: inactive
[9]
  outcome: inactive
[10]
  outcome: inactive
[12]
  outcome: inactive
[13]
  outcome: inactive
[14]
  outcome: inactive
[17]
  AC50: 3.6 µM (active)

## Cc1cc2c(cc1C(F)(F)F)N(C(=O)Nc1ccc(Oc3cccnc3C)nc1)CC2
[1]
  outcome: inactive
[2]
  outcome: inactive
[3]
  outcome: inactive
[4]
  outcome: inactive
[19]
  outcome: inactive
[5]
  outcome: inactive
[6]
  outcome: inactive
[8]
  outcome: inactive
[9]
  outcome: inactive
[12]
  outcome: inactive
[13]
  outcome: inactive
[14]
  outcome: inactive

## COc1cc(C(=O)NC2CCN(C)CC2)ccc1Nc1ncc2c(n1)N(C1CCCC1)CC(F)(F)C(=O)N2C
[1]
  AC50: 10.1 µM (active)
[2]
  AC50: 10.1 µM (active)
[3]
  AC50: 34.6 µM (active)
[4]
  outcome: inactive
[19]
  AC50: 35.6 µM (active)
[5]
  AC50: 12.3 µM (active)
[6]
  outcome: inactive
[7]
  outcome: inactive
[8]
  outcome: inactive
[9]
  outcome: inactive
[12]
  outcome: inactive
[13]
  AC50: 31 µM (active)
[14]
  AC50: 33 µM (active)
[17]
  AC50: 40.7 µM (active)
[18]
  AC50: 15.3 µM (active)

## CCCCCCCCCCCCO
[1]
  outcome: inactive
[2]
  outcome: inactive
[3]
  outcome: inactive
[4]
  outcome: inactive
[5]
  outcome: inactive
[6]
  outcome: inactive
[8]
  outcome: inactive
[9]
  outcome: inactive
[10]
  outcome: inactive
[11]
  outcome: inactive
[12]
  outcome: inactive
[13]
  outcome: inactive
[14]
  outcome: inactive
[15]
  outcome: inactive
[16]
  outcome: inactive
